About 2,000 (36%) of roughly 5,500 compounds were called active. Another 18% or so got no clear call; they are omitted. This is one part of the list. Unmarked numbers belong to inactive results. Cut-off read from the data, not from the text of the source: active = normalized growth mostly below about 0.91 (no sharp cut-off); inconclusive = no clear call, values can overlap the other calls; inactive = mostly above about 0.92.
Assay: chemical genetic growth profiling, strain panel (AID 1159580);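 note: tested at 20 µM; growth read once vehicle control cultures reached saturation at 30 °C; 1 = growth at the plate median or of vehicle wells; lower values mean less growth of the strain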
Settings: growth OD

CCCCOC(=O)c1ccccc1C(=O)OCCCC
normalized growth (S. cerevisiae deletion strains, locus YJR066W, strain TOR1, hits give low values): 0.92
normalized growth (S. cerevisiae deletion strains, locus YJR075W, strain HOC1, hits give low values): 0.991
normalized growth (S. cerevisiae deletion strains, locus YKL009W, strain mrt4, hits give low values): 0.941
normalized growth (S. cerevisiae deletion strains, locus YKL068W, hits give low values): 0.977
normalized growth (S. cerevisiae deletion strains, locus YKL085W, strain MDH1 (second series), hits give low values): 0.984
normalized growth (S. cerevisiae deletion strains, locus YKL085W, strain MDH1, hits give low values): 0.984
normalized growth (S. cerevisiae deletion strains, locus YKL160W, strain elf1, hits give low values): 0.985
normalized growth (S. cerevisiae deletion strains, locus YKL190W, strain CNB1, hits give low values): 0.972
normalized growth (S. cerevisiae deletion strains, locus YKR001C, strain vps1, hits give low values): 0.983
normalized growth (S. cerevisiae deletion strains, locus YKR026C, strain gcn3, hits give low values): 0.986
normalized growth (S. cerevisiae deletion strains, locus YKR091W, strain srl3, hits give low values): 0.982
normalized growth (S. cerevisiae deletion strains, locus YLL001W, strain dnm1, hits give low values): 0.987
normalized growth (S. cerevisiae deletion strains, locus YLL026W, hits give low values): 0.982
normalized growth (S. cerevisiae deletion strains, locus YLL041C, strain sdh2, hits give low values): 0.975
normalized growth (S. cerevisiae deletion strains, locus YLR027C, strain aat2, hits give low values): 0.974
normalized growth (S. cerevisiae deletion strains, locus YLR039C, strain RIC1, hits give low values): 0.941
normalized growth (S. cerevisiae deletion strains, locus YLR058C, strain SHM2, hits give low values): 0.968
normalized growth (S. cerevisiae deletion strains, locus YLR102C, strain apc9, hits give low values): 0.982
normalized growth (S. cerevisiae deletion strains, locus YLR113W, strain HOG1, hits give low values): 0.89
normalized growth (S. cerevisiae deletion strains, locus YLR221C, strain rsa3, hits give low values): 0.957
normalized growth (S. cerevisiae deletion strains, locus YLR258W, strain gsy2, hits give low values): 0.974
normalized growth (S. cerevisiae deletion strains, locus YLR262C, strain YPT6 (second series), hits give low values): 0.838 (active)
normalized growth (S. cerevisiae deletion strains, locus YLR262C, strain YPT6, hits give low values): 0.931
normalized growth (S. cerevisiae deletion strains, locus YLR268W, strain sec22, hits give low values): 0.96
normalized growth (S. cerevisiae deletion strains, locus YLR320W, strain mms22, hits give low values): 0.924
normalized growth (S. cerevisiae deletion strains, locus YLR330W, strain CHS5, hits give low values): 0.977
normalized growth (S. cerevisiae deletion strains, locus YLR342W, strain FKS1 (second series), hits give low values): 0.875
normalized growth (S. cerevisiae deletion strains, locus YLR342W, strain FKS1, hits give low values): 0.948
normalized growth (S. cerevisiae deletion strains, locus YLR357W, strain rsc2, hits give low values): 1.02
normalized growth (S. cerevisiae deletion strains, locus YLR370C, strain arc18, hits give low values): 0.99
normalized growth (S. cerevisiae deletion strains, locus YLR371W, strain rom2, hits give low values): 0.974
normalized growth (S. cerevisiae deletion strains, locus YLR384C, strain iki3, hits give low values): 0.99
normalized growth (S. cerevisiae deletion strains, locus YLR418C, strain cdc73, hits give low values): 0.978
normalized growth (S. cerevisiae deletion strains, locus YML016C, strain PPZ1, hits give low values): 0.992
normalized growth (S. cerevisiae deletion strains, locus YML032C, strain rad52, hits give low values): 0.982
normalized growth (S. cerevisiae deletion strains, locus YML120C, strain ndi1, hits give low values): 0.983
normalized growth (S. cerevisiae deletion strains, locus YML124C, strain tub3, hits give low values): 0.975
normalized growth (S. cerevisiae deletion strains, locus YMR058W, strain fet3, hits give low values): 0.992
normalized growth (S. cerevisiae deletion strains, locus YMR078C, strain ctf18, hits give low values): 0.979
normalized growth (S. cerevisiae deletion strains, locus YMR125W, strain sto1, hits give low values): 0.969
normalized growth (S. cerevisiae deletion strains, locus YMR129W, hits give low values): 0.98
normalized growth (S. cerevisiae deletion strains, locus YMR205C, strain PFK2, hits give low values): 0.949
normalized growth (S. cerevisiae deletion strains, locus YMR223W, strain ubp8, hits give low values): 0.975
normalized growth (S. cerevisiae deletion strains, locus YMR231W, strain pep5, hits give low values): 0.996
normalized growth (S. cerevisiae deletion strains, locus YMR263W, strain SAP30, hits give low values): 0.977
normalized growth (S. cerevisiae deletion strains, locus YMR307W, strain GAS1, hits give low values): 0.713
normalized growth (S. cerevisiae deletion strains, locus YNL067W, strain RPL9B, hits give low values): 0.979
normalized growth (S. cerevisiae deletion strains, locus YNL071W, strain lat1, hits give low values): 0.944
normalized growth (S. cerevisiae deletion strains, locus YNL128W, strain TEP1, hits give low values): 0.98
normalized growth (S. cerevisiae deletion strains, locus YNL153C, strain GIM3, hits give low values): 0.998
normalized growth (S. cerevisiae deletion strains, locus YNL183C, strain NPR1, hits give low values): 0.911
normalized growth (S. cerevisiae deletion strains, locus YNL209W, strain ssb2, hits give low values): 0.99
normalized growth (S. cerevisiae deletion strains, locus YNL233W, strain BNI4, hits give low values): 0.994
normalized growth (S. cerevisiae deletion strains, locus YNL248C, strain rpa49, hits give low values): 0.987
normalized growth (S. cerevisiae deletion strains, locus YNL250W, strain rad50, hits give low values): 0.961
normalized growth (S. cerevisiae deletion strains, locus YNL271C, strain bni1, hits give low values): 0.978
normalized growth (S. cerevisiae deletion strains, locus YNL298W, strain CLA4, hits give low values): 0.966
normalized growth (S. cerevisiae deletion strains, locus YNL307C, strain MCK1, hits give low values): 0.952
normalized growth (S. cerevisiae deletion strains, locus YNL322C, strain KRE1 (second series), hits give low values): 0.981
normalized growth (S. cerevisiae deletion strains, locus YNL322C, strain KRE1, hits give low values): 0.978
normalized growth (S. cerevisiae deletion strains, locus YNR049C, strain mso1, hits give low values): 0.976
normalized growth (S. cerevisiae deletion strains, locus YNR052C, strain pop2, hits give low values): 0.971
normalized growth (S. cerevisiae deletion strains, locus YOL006C, strain TOP1, hits give low values): 0.94
normalized growth (S. cerevisiae deletion strains, locus YOL012C, strain htz1): 0.914
normalized growth (S. cerevisiae deletion strains, locus YOL147C, strain pex11, hits give low values): 0.976
normalized growth (S. cerevisiae deletion strains, locus YOR001W, strain rrp6, hits give low values): 0.979
normalized growth (S. cerevisiae deletion strains, locus YOR061W, strain CKA2, hits give low values): 0.984
normalized growth (S. cerevisiae deletion strains, locus YOR069W, strain VPS5, hits give low values): 0.977
normalized growth (S. cerevisiae deletion strains, locus YOR070C, strain gyp1, hits give low values): 0.983
normalized growth (S. cerevisiae deletion strains, locus YOR080W, strain dia2, hits give low values): 0.99
normalized growth (S. cerevisiae deletion strains, locus YOR083W, strain WHI5, hits give low values): 0.98
normalized growth (S. cerevisiae deletion strains, locus YOR106W, strain vam3, hits give low values): 0.916
normalized growth (S. cerevisiae deletion strains, locus YOR136W, strain idh2, hits give low values): 0.988
normalized growth (S. cerevisiae deletion strains, locus YOR144C, strain elg1, hits give low values): 0.973
normalized growth (S. cerevisiae deletion strains, locus YOR184W, strain ser1, hits give low values): 0.943
normalized growth (S. cerevisiae deletion strains, locus YOR231W, strain MKK1, hits give low values): 0.945
normalized growth (S. cerevisiae deletion strains, locus YOR265W, strain rbl2, hits give low values): 0.986
normalized growth (S. cerevisiae deletion strains, locus YOR270C, strain vph1, hits give low values): 0.846
normalized growth (S. cerevisiae deletion strains, locus YOR290C, strain snf2, hits give low values): 0.975
normalized growth (S. cerevisiae deletion strains, locus YOR316C, strain cot1, hits give low values): 0.977
normalized growth (S. cerevisiae deletion strains, locus YPL055C, strain LGE1, hits give low values): 0.967
normalized growth (S. cerevisiae deletion strains, locus YPL078C, strain atp4, hits give low values): 0.98
normalized growth (S. cerevisiae deletion strains, locus YPL106C, strain sse1, hits give low values): 1.02
normalized growth (S. cerevisiae deletion strains, locus YPL240C, strain hsp82, hits give low values): 0.969
normalized growth (S. cerevisiae deletion strains, locus YPL241C, strain CIN2, hits give low values): 0.976
normalized growth (S. cerevisiae deletion strains, locus YPL256C, strain CLN2, hits give low values): 0.973
normalized growth (S. cerevisiae deletion strains, locus YPR119W, strain clb2, hits give low values): 0.974
normalized growth (S. cerevisiae deletion strains, locus YPR141C, strain kar3, hits give low values): 0.978
normalized growth (S. cerevisiae deletion strains, locus YPR163C, strain tif3, hits give low values): 0.97
normalized growth (S. cerevisiae deletion strains, locus YPR167C, strain met16, hits give low values): 0.984
normalized growth (S. cerevisiae deletion strains, strain wtn01, hits give low values): 0.965
normalized growth (S. cerevisiae strains, strain wild type, hits give low values): 0.987

From PubChem BioAssay AID1159580 (chemical genetic matrix, 2015)
